MITF primary – human MITF inhibition, primary screen | O75030 | AlphaScreen MITF homodimerization, bead proximity signal | inhibition, % at 2.6 µM | actives 0.91% (n = 650,000); in the data active = inhibition above about 50%
GPR151 ag – activators of human GPR151; actives 1% (n = 650,000); PathHunter beta-arrestin GPR151 cells, luminescence; activation, % at 11.2 µM; AID 1508602; Q8TDV0; in the data active = activation above about 4.9%
TEAD-YAP block – TEAD-YAP interaction inhibition. HEK-TIYL cells, TEAD-Gal4/YAP UAS-luciferase luminescence. inhibition, % at 9.12 µM. actives 1.4% (n = 640,000). AID 1259422; in the data active = inhibition above about 32%
FBW7 activator – activators of human E3 ligase FBW7; AID 1259310; AlphaScreen FBW7–phospho-cyclin E peptide binding, activator screen; Q969H0; actives 0.13% (n = 650,000); normalized activity (activation), % at 26.1 µM; in the data active = normalized activity above about 1.9%;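 note: purified mutant Fbw7 with reduced substrate affinity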
Target sequence (Q969H0 whole entry, looked up): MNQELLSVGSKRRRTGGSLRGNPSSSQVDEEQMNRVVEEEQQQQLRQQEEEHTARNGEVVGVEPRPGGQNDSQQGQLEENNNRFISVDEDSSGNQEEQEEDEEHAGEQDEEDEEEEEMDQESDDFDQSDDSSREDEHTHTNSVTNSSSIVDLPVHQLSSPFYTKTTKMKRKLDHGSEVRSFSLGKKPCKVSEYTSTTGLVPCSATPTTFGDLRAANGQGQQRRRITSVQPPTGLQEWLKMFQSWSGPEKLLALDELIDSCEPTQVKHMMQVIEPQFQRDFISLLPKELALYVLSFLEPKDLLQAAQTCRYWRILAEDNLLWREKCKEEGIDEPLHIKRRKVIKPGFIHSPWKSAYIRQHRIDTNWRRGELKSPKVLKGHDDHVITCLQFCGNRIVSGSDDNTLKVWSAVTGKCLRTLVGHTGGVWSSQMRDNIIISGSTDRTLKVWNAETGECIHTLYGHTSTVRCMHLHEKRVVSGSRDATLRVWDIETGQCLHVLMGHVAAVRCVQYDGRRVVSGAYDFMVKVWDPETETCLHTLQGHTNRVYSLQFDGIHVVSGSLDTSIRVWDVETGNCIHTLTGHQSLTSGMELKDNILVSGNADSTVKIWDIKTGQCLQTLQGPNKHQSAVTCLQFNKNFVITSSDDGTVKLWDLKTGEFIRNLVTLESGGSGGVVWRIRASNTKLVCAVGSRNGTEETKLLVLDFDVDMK
Large screens that a line does not name were inactive. A selection: hits, their analogues and other compounds. The true share with any hit is near 3.4%.

OCc1ccccc1-c1cnn2c(NCc3cccs3)ccnc12	TEAD-YAP block 63
CCc1cc2cc3c(cc2nc1SCC(=O)NC(C)(C)C)OCCO3	TEAD-YAP block 47
CCCNc1nc(Nc2nc3ccccc3n2C)nc2c1ncn2-c1ccccc1	TEAD-YAP block 55
O[C@@H]1[C@@H](O)C=C2CCN3Cc4cc5c(cc4[C@H]1C23)OCO5 (stereo not given in full)	TEAD-YAP block 82
CCN(CC)C(=O)C1CCCN(c2nc(NCCN3CCOCC3)c3ncn(C4CCCCC4)c3n2)C1 (stereo not given)	TEAD-YAP block 38
Cc1cc(C(=O)N/N=C\c2ccccc2O)n[nH]1	none
CC(C)(C)c1ccc(C(=O)O/N=C(\N)c2ccncc2)cc1	none
COc1ccc(S(=O)(=O)Nc2cc3c4c(oc3cc2C)CCCC4=O)cc1	TEAD-YAP block 54.8
O=C(CN1CCC(c2ccncc2)CC1)Nc1ccc(N2CCCCC2)cc1	none
COc1ccc(CCNC(=O)C(=O)NCc2ccco2)cc1	TEAD-YAP block 34
Cc1ccc(NC(=O)NCc2noc3ccccc23)nc1	none
CCOC(=O)c1sc(N)c(C#N)c1CSc1nnc(-c2ccc(OC)c(OC)c2)o1	TEAD-YAP block 43.5
Cc1ccc(S(=O)(=O)N2CCC(O)(c3cccnc3)CC2)cc1	none
CCOC(=O)C1CCCN(C(=O)c2ccc(C)c(C)c2)C1 (stereo not given)	none
CC1CC(C)CN(c2nc(N)ncc2[N+](=O)[O-])C1 (stereo not given)	TEAD-YAP block 49
COCC[n+]1c(C)cc(/C=C2\Sc3ccccc3N2C)cc1C	TEAD-YAP block 76
CO/N=C(/C(=O)N[C@@H]1C(=O)N2C(C(=O)O)=C(COC(C)=O)CS[C@H]12)c1csc(N)n1	none
COc1ccc(C(=O)Nc2nc3ccc4sc(C)nc4c3s2)c(OC)c1	TEAD-YAP block 48.5
COc1cccc(C=C2C(=O)NC(=O)NC2=O)c1OCc1ccccc1Cl	none
N#CCC(=O)N/N=C/c1cc([N+](=O)[O-])ccc1O	none
O=C(Nc1ccccc1C(=O)NCCc1ccccc1)c1ccccc1Cl	none
COc1cc(C(=O)N/N=C/c2ccc([N+](=O)[O-])o2)cc(OC)c1OC	TEAD-YAP block 34
Oc1c(C(c2ccccc2Cl)N2CCCCC2)ccc2cccnc12 (stereo not given)	TEAD-YAP block 87.5
Cc1ccc(-n2nc3ccc(NC(=O)COc4ccccc4)cc3n2)cc1Cl	FBW7 activator 5.2
Cc1cccnc1NC(c1ccc([N+](=O)[O-])cc1)c1ccc2cccnc2c1O (stereo not given)	TEAD-YAP block 70
Cc1ccc2nc(C3C(=O)c4ccccc4C3=O)ccc2c1	TEAD-YAP block 54.4
N#Cc1ccccc1NC(=O)c1cc(I)ccc1Cl	none
CN(CC1COc2ccccc2O1)c1ccc(S(=O)(=O)N2CCOCC2)cn1 (stereo not given)	none
COc1cccc(N2C(=O)CC(Sc3ncn[nH]3)C2=O)c1 (stereo not given)	none
COCCn1nnnc1CN1CCC(NC(=O)c2cccc(OC)c2)CC1	none
OCC1CCCCN1c1nc(-c2cccs2)nc2ccccc12 (stereo not given)	TEAD-YAP block 74.0
Cc1ccc(/C=c2/sc3nc4ccccc4n3c2=O)cc1	TEAD-YAP block 72.9
CCc1ccc(NC(=O)c2ccc(C(=O)Nc3ccc(CC)cc3)cc2)cc1	none
CC(=O)c1cccc(-c2nc(NCc3cccnc3)c3ncn(C(C)C)c3n2)c1	TEAD-YAP block 59
COc1ccc(-c2cc(NC(=NCc3ccco3)SC)n[nH]2)c(OC)c1	none
Cc1cccc(CN2CCC(N3CCCC(C)C3)CCC2=O)c1 (stereo not given)	none
CSc1ccc2nnc(-c3ccc(Cl)cc3)n2n1	none
Cc1c(C(=O)N/N=C/c2ccc(O)cc2O)nnn1-c1nonc1N	TEAD-YAP block 75
Oc1c(CN2CCCCCC2)cc(Cl)c2cccnc12	TEAD-YAP block 51
CCOc1ccc(/C=C2/NC(=O)N(CC(=O)Nc3cccc(C)c3)C2=O)c(OCC)c1	FBW7 activator 2.8
CCOc1ccc(NC(=O)c2ccc(F)c(S(=O)(=O)N3CCCC3)c2)cc1	TEAD-YAP block 37
Cc1ccc(-c2ncn(-c3ccc(Nc4ncc5cccc(-c6ccc7c(c6)OCO7)c5n4)cc3)n2)cn1	none
COc1ccc(CCNC2CCN(c3ccc(C(=O)N4CCOCC4)cc3)CC2)cc1	none
COc1cc(/C=N/O)cc(Cl)c1OC	none
COC(=O)Cc1nc(NC2CCCCC2)c2c(C)c(C)sc2n1	none
Cc1cc(N2CCN(c3ccc([N+](=O)[O-])cc3)CC2)n2ncnc2n1	none
CNC(=O)Cn1nc(C(=O)O)c2ccccc2c1=O	none
O=C(O)c1cccc(NC(=S)N/N=C/c2cc(Cl)ccc2O)c1	MITF primary 91
Cc1csc(NC(=O)CCN2C(=O)/C(=C/C=C/c3ccccc3)SC2=S)n1	MITF primary 61

Screens from PubChem.
